PubChem BioAssay (Tox21)
Where “and” joins values, the source holds several entries; their conditions need not be identical. Identical values can stand only once. Results filed as inconclusive are left out. Calls of active or inactive are those of the source. Unless noted, calls follow the shape of the dose curve; as a rule, active = well fitted curve in the direction sought with a large enough effect in the repeat runs; inconclusive = weak or mixed curves; inactive = no such curve, though single readings can be large; an effect the other way counts as inactive or inconclusive.

Legend:
[1] = qHTS assay for small molecule agonists of the p53 signaling pathway (AID 651631; calls by dose curve; also: nearly all actives have a fitted effect of over 15% in size; also: potency is read from the fitted curve at half-maximal effect)
Method in brief: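 Fluorescence intensity from cleaved LiveBLAzer B/G substrate (2 h, room temperature) served as the signal. Beforehand, HCT-116 reporter cells bearing p53 response elements were treated 16 h at 37 °C with DMSO-dissolved compounds.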

[2] = qHTS assay for small molecules that induce genotoxicity in human embryonic kidney cells expressing luciferase-tagged ATAD5 (AID 651632); also: nearly all actives have a fitted effect of over 15% in size; also: potency is read from the fitted curve at half-maximal effect
Method in brief: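 A rise in luciferase signal from ATAD5-tagged HEK293T cells marks genetic stress. Cells were exposed to compounds for 16 hr at 37C, 5% CO2, then luciferase was quantified after a 30 min room-temperature incubation with Amplite.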

[3] = qHTS assay for small molecule agonists of the p53 signaling pathway - cell viability (AID 651633; calls by dose curve; also: nearly all actives have a fitted effect of over 30% in size; also: potency is read from the fitted curve at half-maximal effect)
Method in brief: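 p53RE-bla cells, seeded at 4,000 per well and rested 5 h at 37 C/5% CO2, received compounds in DMSO for 16 h at 37 C. CellTiter-Glo was then added, and luminescence was read after 30 min at room temperature to gauge cytotoxicity.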

[4] = qHTS assay for small molecules that induce genotoxicity in human embryonic kidney cells expressing luciferase-tagged ATAD5 - cell viability (AID 651634; calls by dose curve; also: nearly all actives have a fitted effect of over 25% in size; also: potency is read from the fitted curve at half-maximal effect)
Method in brief: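 Cytotoxicity counter-readout: after 15.5 hr compound treatment at 37C, live-cell protease activity in ATAD5-luciferase HEK293T cells measured by CellTiter-Fluor fluorescence, 30 min development at 37C.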

[5] = qHTS assay for small molecule disruptors of the mitochondrial membrane potential - cell viability (AID 720634; calls by dose curve;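 also: human HepG2 liver cancer cells; series mostly up to about 83 µM; nearly all actives have a fitted effect of over 20% in size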)
Method in brief: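 Cytotoxicity was quantified from ATP content by CellTiter-Glo luminescence in the same wells as the MMP dye read-out. HepG2 (2,000 cells/well) were plated overnight and exposed to compounds for 1 hr at 37 C.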

[6] = qHTS assay to test for compound auto fluorescence at 590 nm (red) in HepG2 cells (AID 720674)
Method in brief: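 Intrinsic compound fluorescence in the red window (Ex/Em 540/590 nm) is measured in attached HepG2 cells exposed for 1 hr, DMSO vehicle as baseline, benchmarked to Rose Bengal sodium.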

[7] = qHTS assay to test for compound auto fluorescence at 535 nm (green) in HepG2 cells (AID 720675)
[8] = qHTS assay to test for compound auto fluorescence at 460 nm (blue) in HEK293 cells (AID 720678)
Method in brief: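 Triamterene serves as the blue fluorophore standard. Compound signal at 405/460 nm is read in HEK293 wells (2,000 cells, 10% dialyzed FBS) after overnight treatment at 37C.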

[9] = qHTS assay to test for compound auto fluorescence at 590 nm (red) in HEK293 cells (AID 720679)
Method in brief: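 We plated HEK293 cells in 10% dialyzed FBS medium, let them adhere for 4-5 hr, then added 23 nL compound. Overnight at 37C and 5% CO2 preceded fluorescence measurement at 540/590nm.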

[10] = qHTS assay for small molecule disruptors of the mitochondrial membrane potential (AID 720635); also: potency is read from the fitted curve at half-maximal effect
Method in brief: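 HepG2 cells (2,000/well) attached overnight at 37C, then took compound for 1 hr at 37C, 5% CO2. Mito-MPS dye was added for 30 min; fluorescence was read at 490/535 nm (monomers) and 540/590 nm (aggregates).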

Measured: Potency

C=C(C#N)C(=O)OCC
not listed: [10]
inactive: all other assays above

O=C(O)c1cc(-c2ccccc2)nc2ccccc12
not listed: [10]
inactive: all other assays above

c1ccc2ccccc2c1
inactive: all assays above

O=[N+]([O-])C(CO)(CO)CO
not listed: [5] | [10]
inactive: all other assays above

CCOC(=O)/C=C\C(=O)OCC
inactive: all assays above

COCC(C)O (stereo not given)
not listed: [10]
inactive: all other assays above

CS(=O)(=O)c1ccc([C@@H](O)[C@@H](CO)NC(=O)C(Cl)Cl)cc1
inactive: all assays above

O=c1c(-c2ccc(O)cc2)coc2cc(O)ccc12
active: [2] 30.3 µM | [10] 19.1 µM
not listed: [5]
inactive: all other assays above

NC(=O)/N=N/C(N)=O
not listed: [10]
inactive: all other assays above

CCOC(=O)[C@H](CCc1ccccc1)N[C@@H](C)C(=O)N1Cc2ccccc2C[C@H]1C(=O)O
inactive: all assays above

CC[Si](OC(C)=O)(OC(C)=O)OC(C)=O
inactive: all assays above

C=C(C)C(=O)OCCCCCCCCCCCC
not listed: [10]
inactive: all other assays above

C=C(C)C(=O)OCCCCCC
not listed: [10]
inactive: all other assays above

CC1=C(CC(=O)O)c2cc(F)ccc2/C1=C\c1ccc(S(C)=O)cc1 (stereo not given)
not listed: [10]
inactive: all other assays above

COC(=O)c1ccc(C(=O)OC)cc1
inactive: all assays above

CC1(C)O[C@@H]2C[C@H]3[C@@H]4C[C@H](F)C5=CC(=O)CC[C@]5(C)[C@H]4[C@@H](O)C[C@]3(C)[C@]2(C(=O)CO)O1
inactive: all assays above

O=C1O[C@H](CO)[C@@H](O)[C@H](O)[C@H]1O
inactive: all assays above

C[C@@H]1O[C@@H](OC[C@H]2O[C@@H](Oc3c(-c4ccc(O)c(O)c4)oc4cc(O)cc(O)c4c3=O)[C@H](O)[C@@H](O)[C@@H]2O)[C@H](O)[C@H](O)[C@H]1O
inactive: all assays above

CC#C[C@]1(O)CC[C@H]2[C@@H]3CCC4=CC(=O)CCC4=C3[C@@H](c3ccc(N(C)C)cc3)C[C@@]21C
active: [1] 21.1 µM and 61.1 µM | [3] 9.44 µM | [10] 10.6 µM
not listed: [4]
inactive: all other assays above

Cc1cc(Cc2ccc(N)c(C)c2)ccc1N
not listed: [5] | [10]
inactive: all other assays above

CN(C)c1ccc(C(=N)c2ccc(N(C)C)cc2)cc1
active: [1] 4.28 µM and 5.88 µM | [4] 48 µM and 46.7 µM | [10] 27 µM and 46.7 µM
inactive: all other assays above

Clc1ccc(Cl)c(Cl)c1Cl
not listed: [5] | [10]
inactive: all other assays above

O=C(c1cc(O)c(O)c(O)c1)c1ccc(O)c(O)c1O
active: [1] 54.3 µM | [3] 54.3 µM | [4] 54.3 µM and 54.5 µM | [10] 30.5 µM and 19.3 µM
inactive: all other assays above

Cc1cc(=O)[nH]c(C(C)C)n1
inactive: all assays above
